Experimental findings from PubChem BioAssay (NCATS) are described below.

For assay [1], the target named is Voltage-gated inwardly rectifying potassium channel KCNH2 (Homo sapiens) (UniProt Q12809). The assay can be described thus: qHTS Assay for Small Molecule Inhibitors of the Human hERG Channel Activity (AID 588834).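 Note: lower thallium flux fluorescence means stronger hERG block; nearly all actives have a fitted effect of over 50% in size.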 Note: potency is the fitted concentration of half-maximal effect. The method in brief:
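Thallium serves as surrogate for K+ influx through BacMam-delivered hERG in U2OS cells. Compounds are added for about 10 minutes after dye loading; stimulation buffer then starts flux, monitored kinetically on FDSS.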

A short description of assay [2]: S16 Schwann cell viability assay (CellTiter-Glo assay) (AID 624031). Note: nearly all actives have a fitted effect of over 70% in size. Note: potency is the fitted concentration of half-maximal effect. The method in brief: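 Concentration-effect curves come from CellTiter-Glo luminescence of S16 rat Schwann cells after 24 h compound exposure. Each reading was normalized to DMSO wells (0%) and wells without cells, and curves were ranked by r2 and response magnitude.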
The nature of assay [3]: S16 Schwann cell PMP22 intronic element firefly luciferase assay (AID 624032). Note: nearly all actives have a fitted effect of over 30% in size. Note: potency is the fitted concentration of half-maximal effect. The essentials:
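Rat S16 Schwann cells stably carrying firefly luciferase driven by a PMP22 intronic element, in 10% FBS, treated 24 h at 37 C. ONE-Glo luminescence normalized to PTC124 control and DMSO (0%); curves classed by r2, magnitude and activity.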

For assay [4], the target named is Luciferin 4-monooxygenase (Photinus pyralis) (UniProt P08659). The assay can be described thus: Biochemical firefly luciferase enzyme assay for NPC (AID 624030). Note: nearly all actives have a fitted effect of over 70% in size. Note: potency is the fitted concentration of half-maximal effect. The method in brief: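 Purified P. pyralis luciferase at 10 nM in 50 mM Tris Acetate (final), luminescence read within 5 minutes of enzyme addition to compounds. Activity normalised to PTC124 versus DMSO; concentration-response curves classed by r2, magnitude and activity.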
Luciferin 4-monooxygenase (Photinus pyralis), sequence (P08659 whole entry, looked up): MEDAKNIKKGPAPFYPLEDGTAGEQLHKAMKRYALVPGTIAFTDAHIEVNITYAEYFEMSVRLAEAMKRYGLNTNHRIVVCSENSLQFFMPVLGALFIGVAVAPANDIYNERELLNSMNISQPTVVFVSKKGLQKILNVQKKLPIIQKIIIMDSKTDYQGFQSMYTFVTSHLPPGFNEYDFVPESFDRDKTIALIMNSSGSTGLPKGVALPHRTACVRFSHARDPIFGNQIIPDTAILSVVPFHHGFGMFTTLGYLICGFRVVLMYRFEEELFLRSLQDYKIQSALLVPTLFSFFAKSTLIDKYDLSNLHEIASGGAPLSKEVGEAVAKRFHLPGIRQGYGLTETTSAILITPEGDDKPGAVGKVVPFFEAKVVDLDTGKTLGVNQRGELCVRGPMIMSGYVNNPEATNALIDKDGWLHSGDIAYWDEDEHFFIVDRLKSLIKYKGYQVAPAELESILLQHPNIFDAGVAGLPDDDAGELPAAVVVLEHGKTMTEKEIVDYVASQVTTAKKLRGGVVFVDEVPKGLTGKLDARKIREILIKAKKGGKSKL

Assay [5] can be described thus: S16 Schwann cell PMP22 intronic element beta-lactamase assay (AID 624044; calls by dose curve; note: nearly all actives have a fitted effect of over 15% in size). The method in brief: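 Beta-lactamase reporter under a PMP22 intronic regulatory element in stable S16 rat Schwann cells; 24 h compound exposure. 460 nm blue signal normalized between DMSO (0%) and potassium clavulanate, with 535 nm FRET tracking viability; curves classed by r2 and response.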

For assay [6], the target named is Glutaminase kidney isoform, mitochondrial (Homo sapiens) (UniProt O94925). Briefly: qHTS for Inhibitors of Glutaminase (GLS): LOPAC Validation (AID 624146).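 Note: glutamate product detected by oxidase and peroxidase coupled Amplex red fluorescence gain; series mostly up to about 46 µM; nearly all actives have a fitted effect of over 60% in size.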 The method in brief: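 hKGA in 45 mM KH2PO4 (pH 8.2), 0.02% Tween-20 with compound, then 1mM L-Glutamine (stock as added) plus glutamate oxidase/HRP/Amplex red coupling mix. Fluorescence read initially and after 30 min at RT; signal change reflects glutamate formation.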
Glutaminase kidney isoform, mitochondrial (Homo sapiens), sequence (O94925 whole entry, looked up, canonical isoform): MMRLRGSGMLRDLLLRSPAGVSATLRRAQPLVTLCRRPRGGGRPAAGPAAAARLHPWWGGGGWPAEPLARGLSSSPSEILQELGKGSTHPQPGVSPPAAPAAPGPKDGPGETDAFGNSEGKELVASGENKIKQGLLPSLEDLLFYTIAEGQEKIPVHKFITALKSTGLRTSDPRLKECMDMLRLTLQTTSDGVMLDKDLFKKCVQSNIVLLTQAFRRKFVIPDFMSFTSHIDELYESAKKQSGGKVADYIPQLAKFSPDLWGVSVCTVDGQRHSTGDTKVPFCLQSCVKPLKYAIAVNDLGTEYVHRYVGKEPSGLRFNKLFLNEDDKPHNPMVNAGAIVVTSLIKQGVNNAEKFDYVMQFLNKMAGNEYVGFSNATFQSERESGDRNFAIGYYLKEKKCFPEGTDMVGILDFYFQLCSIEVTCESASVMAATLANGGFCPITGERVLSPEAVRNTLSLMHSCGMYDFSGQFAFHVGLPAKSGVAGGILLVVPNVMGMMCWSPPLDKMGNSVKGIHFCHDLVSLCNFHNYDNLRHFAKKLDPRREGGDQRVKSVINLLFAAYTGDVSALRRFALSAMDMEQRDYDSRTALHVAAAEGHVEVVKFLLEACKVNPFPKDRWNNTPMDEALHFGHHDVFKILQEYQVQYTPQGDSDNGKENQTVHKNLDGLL

Assay [7] is described as follows: qHTS of Trypanosoma Brucei Inhibitors: LOPAC Validation (AID 624147). The essentials:
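Assay buffer: 50 mM TEA pH 7.2, 100 mM KCl, 10 mM MgCl2, 0.05% BSA, 0.01% Tween-20. Pyruvate kinase from T. brucei plus substrate met compound, then ADP (130 uM final). Luminescence was read post 45 min RT.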

For assay [8], the target named is Glucagon-like peptide 1 receptor (Homo sapiens) (UniProt P43220). The assay can be described thus: qHTS of GLP-1 Receptor Agonists: LOPAC Validation (AID 624148).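 Note: higher luminescence signal means agonism.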 The essentials:
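HEK293 cells stably co-expressing GLP-1R and a cAMP-responsive luciferase reporter, plated 12 hours before compound, then incubated 4-6 hr at 37 deg C. Luminescence read 12 min after detection reagent.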

Assay [9] in a line: qHTS of Nrf2 Activators: LOPAC Validation (AID 624149). The essentials:
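Cells (AREc32_Fluc) are plated at 1000 per well in OPTI-MEM containing 5% FBS and left overnight. Compounds are pinned in and incubated 24 hr at 37 deg C, and firefly luciferase is detected with Steady-Glo.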

Inconclusive results are not listed. Calls of active or inactive are those of the source. Unless noted, calls come from the whole dose curve; as a rule, active = well fitted curve in the direction sought with a large enough effect; inconclusive = small, poorly fitted or top-dose-only effect, or another doubt; inactive = no such curve, though single readings can be large; an effect the other way counts as inactive or inconclusive.

Voltage-gated inwardly rectifying potassium channel KCNH2 (Homo sapiens), sequence (Q12809 whole entry, looked up): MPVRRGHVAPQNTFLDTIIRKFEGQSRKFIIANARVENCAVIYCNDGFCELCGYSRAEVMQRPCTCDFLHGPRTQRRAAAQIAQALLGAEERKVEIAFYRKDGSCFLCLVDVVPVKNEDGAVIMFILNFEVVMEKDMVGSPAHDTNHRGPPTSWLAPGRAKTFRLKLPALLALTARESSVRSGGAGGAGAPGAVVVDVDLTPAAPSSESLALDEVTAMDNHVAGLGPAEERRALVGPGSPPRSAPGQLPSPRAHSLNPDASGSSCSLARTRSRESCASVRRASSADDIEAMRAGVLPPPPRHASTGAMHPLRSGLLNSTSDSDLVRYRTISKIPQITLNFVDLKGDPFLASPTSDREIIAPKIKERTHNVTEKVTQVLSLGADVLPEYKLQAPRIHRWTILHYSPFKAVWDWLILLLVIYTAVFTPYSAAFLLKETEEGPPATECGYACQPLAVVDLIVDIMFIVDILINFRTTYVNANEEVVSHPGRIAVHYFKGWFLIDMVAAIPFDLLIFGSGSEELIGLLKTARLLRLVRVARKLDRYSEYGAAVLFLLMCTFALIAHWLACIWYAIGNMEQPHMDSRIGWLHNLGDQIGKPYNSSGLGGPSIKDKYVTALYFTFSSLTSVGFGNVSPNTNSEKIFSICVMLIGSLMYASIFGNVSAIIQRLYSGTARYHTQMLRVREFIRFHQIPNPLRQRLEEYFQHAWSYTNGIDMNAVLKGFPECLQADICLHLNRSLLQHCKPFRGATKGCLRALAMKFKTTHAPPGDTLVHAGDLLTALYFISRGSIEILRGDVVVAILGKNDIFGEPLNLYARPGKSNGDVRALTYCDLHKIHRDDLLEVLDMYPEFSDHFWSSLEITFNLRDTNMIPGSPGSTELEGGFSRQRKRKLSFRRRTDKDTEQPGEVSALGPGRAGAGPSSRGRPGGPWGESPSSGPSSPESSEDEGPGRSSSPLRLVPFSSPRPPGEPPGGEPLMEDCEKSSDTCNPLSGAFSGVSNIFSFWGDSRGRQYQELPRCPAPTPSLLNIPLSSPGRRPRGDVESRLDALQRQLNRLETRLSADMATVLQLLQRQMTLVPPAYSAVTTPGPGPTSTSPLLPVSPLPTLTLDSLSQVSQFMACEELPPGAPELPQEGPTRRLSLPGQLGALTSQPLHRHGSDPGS
Glucagon-like peptide 1 receptor (Homo sapiens), sequence (P43220 whole entry, looked up): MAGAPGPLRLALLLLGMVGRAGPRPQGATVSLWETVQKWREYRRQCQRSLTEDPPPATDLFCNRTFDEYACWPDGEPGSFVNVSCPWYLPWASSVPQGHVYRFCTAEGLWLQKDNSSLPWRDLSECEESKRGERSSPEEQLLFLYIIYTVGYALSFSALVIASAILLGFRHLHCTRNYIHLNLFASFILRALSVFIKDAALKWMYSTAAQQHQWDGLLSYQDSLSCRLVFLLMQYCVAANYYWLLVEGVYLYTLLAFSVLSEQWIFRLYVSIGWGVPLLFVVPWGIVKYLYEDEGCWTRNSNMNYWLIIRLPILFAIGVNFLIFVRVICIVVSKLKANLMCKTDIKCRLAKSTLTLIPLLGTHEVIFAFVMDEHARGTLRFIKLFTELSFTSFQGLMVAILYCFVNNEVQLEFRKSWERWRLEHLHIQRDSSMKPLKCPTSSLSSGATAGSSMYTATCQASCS

For the compound `O=C(O)CCC(=O)Nc1ccc(S(=O)(=O)Nc2nccs2)cc1`, the Potency result in assay [1], in assay [2] and in assay [3] was “inactive” throughout.

Take `Cc1cccc(C)c1NC(=O)CN1CCCC1`: the Potency result in assay [1] and in assay [2] was “inactive” each time.

Regarding `O=C(Nc1ncc([N+](=O)[O-])s1)c1cccs1`, the Potency result in assay [1], in [3] and in assay [5] was “inactive” each time. Further, the Potency in assay [4] is 3.61 µM (active).

In the case of `COc1cc(NS(=O)(=O)c2ccc(N)cc2)ncn1`, the Potency entry in assay [1], in [2] and in [3] was “inactive” in each case.

For `CC(C)NCC(O)c1ccc2ccccc2c1` (configuration not stated), the Potency result in [1], in assay [4] and in assay [3] was “inactive” in each case.

`c1ccc(CC2=NCCN2)cc1`: the Potency entry in assay [1], in assay [4], in [2] and in [5] was “inactive” throughout.

As for `CC(=O)Nc1ccc(CC(=O)O)cc1`, the Potency entry in assay [1], in [2] and in assay [3] was “inactive” each time.

Consider `N#CCC(=O)NN`, for which the Potency result in assay [1], in assay [2] and in assay [3] was “inactive” each time.

Turning to `CCc1oc2ccccc2c1C(=O)c1cc(Br)c(O)c(Br)c1`, the Potency entry in [1], in assay [2] and in assay [3] was “inactive” each time.

With `CNCCCCOc1ccccc1Cc1ccccc1`, the Potency in assay [1] was 6.31 µM (active); in assay [2], 28.7 µM (active). Further, the Potency entry in assay [4] and in [5] was “inactive” in each case.

`Cc1ccc(-c2ncc(Cl)cc2-c2ccc(S(C)(=O)=O)cc2)cn1`: the Potency entry in [1], in assay [4], in assay [2] and in [5] was “inactive” throughout.

`CC(C)Cc1ccc(CC(=O)O)cc1`: the Potency result in assay [1], in assay [2] and in assay [3] was “inactive” throughout.

Regarding `CC(C)CCCC(C)N` (configuration not stated), the Potency entry in [1], in assay [2] and in assay [3] was “inactive” in each case.

As to `CCCCCCCCCCCCSCCOCCO`, the Potency result in assay [1], in assay [4], in assay [2] and in assay [5] was “inactive” each time.

`CCOC(=O)Nc1ccc2c(c1)N(C(=O)CCN1CCOCC1)c1ccccc1S2`: the Potency entry in assay [1], in [4], in assay [2] and in assay [5] was “inactive” in each case.

Turning to `CCCCCCCCCCCCCC[N+](C)(C)Cc1ccccc1`, the Potency in assay [1] is 7.94 µM (active); in assay [3], 32.2 µM (active). The Potency result in assay [4] and in assay [5] was “inactive” each time.

With `O=C(CCN1CCN2CCCC2C1)N1c2ccccc2Sc2ccc(Cl)cc21` (configuration not stated), the Potency in [1] is 15.8 µM (active). For the same compound, the Potency entry in assay [4], in assay [3] and in assay [5] was “inactive” throughout.

Consider `NC(=S)N/N=C/c1cccnc1`, for which the Potency result in assay [1], in [4], in [3] and in assay [5] was “inactive” in each case.

On to `O=C(CN1CCN(Cc2ccc3c(c2)OCO3)CC1)N1c2ccccc2Sc2ccccc21`, for which the results for the Potency in assay [1] and in [3] were 2.51 µM (active) and 12.8 µM (active), respectively. Moreover, the Potency result in assay [4] and in assay [5] was “inactive” throughout.

In the case of `CO[C@]12C[C@@H](COC(=O)c3cncc(Br)c3)CN(C)[C@@H]1Cc1cn(C)c3cccc2c13`, the Potency in assay [1] was 0.398 µM (active). The Potency entry in assay [4], in [3] and in assay [5] was “inactive” throughout.

Regarding `O=C(Nc1ccc([N+](=O)[O-])cc1)Nc1ccc([N+](=O)[O-])cc1`, in [1], the Potency is 14.1 µM (active). In assay [2], the Potency entry is “inactive”.

For `C#C[C@]1(OC(C)=O)CC[C@H]2[C@@H]3CCC4=C/C(=N/O)CC[C@@H]4[C@H]3CC[C@@]21CC`, the Potency result in [1] and in assay [4] was “inactive” throughout. Further, the Potency in [3] is 8.09 µM (active).

Regarding `CCOC(=O)[C@H](CCc1ccccc1)N[C@@H](C)C(=O)N1[C@H](C(=O)O)C[C@H]2CCCC[C@@H]21`, the outcome in assay [6], in assay [7], in [8] and in assay [9] was inactive.

Turning to `C=CCN1CCc2nc(N)sc2CC1`, the Potency entry in [4] and in assay [3] was “inactive” in each case.

Turning to `C[N+]1(CC2COC(c3ccccc3)(C3CCCCC3)O2)CCCCC1` (configuration not stated), the Potency result in assay [4], in assay [2] and in assay [5] was “inactive” in each case.

`CN1CCN(CCC(=O)N2c3ccccc3Sc3ccc(C(F)(F)F)cc32)CC1`: the Potency entry in [3] and in assay [5] was “inactive” each time.

As for `CN1CCc2cccc3c2[C@H]1Cc1ccc(O)c(O)c1-3`, the Potency in assay [3] is 14.4 µM (active). In addition, in assay [5], the Potency entry is “inactive”.

As to `Cc1ccc(O)c([C@H](CCN(C(C)C)C(C)C)c2ccccc2)c1`, the Potency entry in assay [4], in [2], in [3] and in [5] was “inactive” each time.

As for `NCCNC(=O)c1ccc(Cl)cn1`, the Potency entry in [4] and in assay [3] was “inactive” in each case.

As for `Cc1cc(-c2ccccc2)nnc1NCCN1CCOCC1`, the Potency result in [2], in assay [3] and in assay [5] was “inactive” in each case.

For the compound `Cc1cc2c(OCC(CNC(C)(C)C)OC(=O)c3ccccc3)cccc2[nH]1` (configuration not stated), the Potency result in assay [4], in [2] and in [5] was “inactive” in each case. Also, the Potency in assay [3] was 18.1 µM (active).

Regarding `CCOC(=O)c1c(N)sc2c1CCN(Cc1ccccc1)C2`, the Potency entry in assay [2] was “inactive”. The Potency in assay [3] is 36.1 µM (active).

On to `FC1(F)C(F)(F)C(F)(F)C2(F)C(F)(F)C(F)(F)C(F)(F)C(F)(F)C2(F)C1(F)F` (configuration not stated), for which the Potency result in assay [2] and in assay [3] was “inactive” throughout.

For the compound `COc1cc(C(=S)N2CCOCC2)ccc1O`, the Potency result in [2] was “inactive”.

For `C[C@@H](O)[C@H]1C(=O)N2C(C(=O)O)=C(S[C@@H]3CN[C@H](CNS(N)(=O)=O)C3)[C@H](C)[C@H]12`, the Potency result in assay [4], in [2], in [3] and in assay [5] was “inactive” each time.

For `CCN(CC)CCOc1ccccc1C(=O)CCc1ccccc1`, the Potency result in [4], in assay [3] and in assay [5] was “inactive” in each case.

On to `CC1=C(C(=O)O)N2C(=O)[C@@H](NC(=O)[C@H](N)c3ccccc3)[C@H]2SC1`, for which the Potency result in [2] and in [3] was “inactive” throughout.

Turning to `O=[N+]([O-])c1cccc(S(=O)(=O)NCCNS(=O)(=O)c2cccc([N+](=O)[O-])c2)c1`, the Potency result in [4], in [3] and in assay [5] was “inactive” in each case.

As for `OCCOCCN1CCN(C2=Nc3ccccc3Sc3ccccc32)CC1`, the Potency entry in assay [4], in [2], in assay [3] and in assay [5] was “inactive” throughout.
